Measurements from the supplement of paper PMC10646978.
± gives the standard deviation.

How the values were obtained:
Conditions in all cases: modulator concentration 10 µM
[1] = tested on: RAW-Dual (murine macrophage reporter line); test: NF-kB reporter (SEAP) activity fold change vs agonist alone; higher = enhanced NF-kB activity
Outline: (§1)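 Overnight stimulation with a PRR agonist followed pre-incubation for 1 hour at 37 °C with compound at 10 μM final. This was done in RAW-Dual murine macrophage reporter cells seeded at 50 000 per well in 384-well plates. NF-κB (SEAP, QUANTI-Blue absorbance at 620 nm) and IRF (Lucia luciferase, QUANTI-Luc luminescence) were read from the supernatant. Each reporter's fold change relative to the mean agonist-only control on the same plate was averaged over replicate plates.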

[2] = tested on: RAW-Dual (murine macrophage reporter line); test: IRF reporter (Lucia luciferase) activity fold change vs agonist alone; higher = enhanced IRF activity
Outline: as §1

[3] = tested on: RAW-Dual (murine macrophage reporter line); test: viability score (confluency relative to resting cells, overnight) (fraction); higher = more viable, active = viable (0.7 or more)
Outline: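 RAW-Dual macrophages in 384-well plates were treated overnight with compound at 10 μM final. IncuCyte imaging recorded confluency, and IncuCyte software built two confluency masks across every imaged well. The viability score expresses confluency relative to resting cells and was judged against a cutoff, which a compound met only if both masks exceeded 70% of resting cells.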

[4] = agonist: CpG ODN 1826 0.5 ug/mL

SMILES	NF-kB reporter [1, 4]	NF-kB reporter ([1]; agonist: LPS 0.1 ug/mL)	NF-kB reporter ([1]; agonist: MPLA […])	IRF reporter ([2]; agonist: 3'3'-cGAMP 10 ug/mL)	IRF reporter ([2]; agonist: LPS 0.1 ug/mL)	IRF reporter ([2]; agonist: MPLA […])	viability score [3]
O=S(=O)(c1ccc(F)cc1)N1CCC(c2nc3ccccc3[nH]2)CC1	1.19 ± 0.085	1.08 ± 0.082	1.03 ± 0.028	0.913 ± 0.033	1.01 ± 0.093	0.997 ± 0.15	0.964 (active)
CC(C)c1cc(-c2n[nH]c(=O)n2-c2ccc3c(ccn3C)c2)c(O)cc1O	0.0963 ± 0.0078	0.155 ± 0.012	0.681 ± 0.062	1.08 ± 0.059	1.22 ± 0.09	1.41 ± 0.12	0.542 (inactive)
Cc1nnc(C)n1N=Cc1ccc(C(F)(F)F)cc1	0.898 ± 0.058	0.789 ± 0.061	0.962 ± 0.038	0.957 ± 0.04	0.909 ± 0.063	0.886 ± 0.093	0.996 (active)
CCC(=O)N1c2ccccc2NC2=C(C(=O)CC(c3ccccc3Cl)C2)C1c1ccc(C)cc1 (configuration not stated)	1.02 ± 0.17	0.983 ± 0.079	0.961 ± 0.15	0.837 ± 0.022	1.2 ± 0.17	1.23 ± 0.36	1.01 (active)
NC(=O)N1CCC(CC(=O)N2CCC([C@H]3c4ncc(Br)cc4CCc4cc(Cl)cc(Br)c43)CC2)CC1	0.342 ± 0.047	0.434 ± 0.12	0.615 ± 0.19	0.325 ± 0.012	0.889 ± 0.23	1.2 ± 0.17	0.0582 (inactive)
OCCN1CCN(CC/C=C2/c3ccccc3Sc3ccc(Cl)cc32)CC1 [Prestw-998]	0.395 ± 0.067	0.914 ± 0.093	1.36 ± 0.26	0.303 ± 0.008	1.85 ± 0.3	2.43 ± 0.28	0.624 (inactive)
CCCCc1nc2cc(/C=C/C(=O)NO)ccc2n1CCN(CC)CC	1.6 ± 0.08	1.77 ± 0.14	2.71 ± 0.12	0.0513 ± 0.0098	0.266 ± 0.019	0.424 ± 0.05	0.0718 (inactive)
CCOCC(=O)Nc1ccc(N2CCCCC2=O)c(C)c1	0.884 ± 0.11	0.79 ± 0.11	0.828 ± 0.16	0.899 ± 0.12	1.06 ± 0.14	1 ± 0.3	0.93 (active)
CC(C)c1ccc(N(CC(=O)NCCSCc2ccc(Cl)cc2)S(C)(=O)=O)cc1	0.597 ± 0.058	0.909 ± 0.076	0.918 ± 0.08	0.588 ± 0.04	1.14 ± 0.066	1.07 ± 0.13	1.01 (active)
CCOC(=O)C1=C(C)NC2=C(C(=O)CC(C)(C)C2)C1c1ccccc1Br (configuration not stated)	0.993 ± 0.096	1.07 ± 0.059	0.934 ± 0.056	0.898 ± 0.022	1.32 ± 0.19	0.975 ± 0.2	1.02 (active)
CCCS(=O)c1ccc2nc(NC(=O)OC)[nH]c2c1 (configuration not stated)	1.04 ± 0.15	0.998 ± 0.1	1.05 ± 0.037	0.971 ± 0.058	0.927 ± 0.037	0.917 ± 0.11	0.998 (active)
O=S(=O)(c1cccc2ccccc12)n1cnc2ccccc21	1.1 ± 0.084	1.06 ± 0.11	0.998 ± 0.1	0.944 ± 0.089	1.26 ± 0.25	1.33 ± 0.26	1.01 (active)
CCN(CC)c1ccc(C=NN2C(=O)c3ccccc3C2=O)cc1	1.05 ± 0.088	1.08 ± 0.07	1.01 ± 0.061	0.827 ± 0.04	1.05 ± 0.1	1.11 ± 0.15	0.994 (active)
CC(C(=O)O)c1ccc(CC2CCCC2=O)cc1 (configuration not stated)	0.81 ± 0.11	1.03 ± 0.26	0.906 ± 0.066	0.916 ± 0.042	1.19 ± 0.18	1.25 ± 0.27	1 (active)
CCOC(=O)[C@H](CCc1ccccc1)N[C@H]1CCc2ccccc2N(CC(=O)O)C1=O.Cl	1.07 ± 0.083	0.961 ± 0.17	0.987 ± 0.021	0.947 ± 0.054	0.935 ± 0.076	0.967 ± 0.14	0.999 (active)
Cc1cc(I)cc2c1NC(c1cccc([N+](=O)[O-])c1)C1CC=CC21 (configuration not stated)	0.921 ± 0.079	0.795 ± 0.058	0.867 ± 0.089	0.497 ± 0.039	1.17 ± 0.23	1.13 ± 0.25	1.02 (active)
COc1ccccc1OCC(O)CN1CCN(CC(=O)Nc2c(C)cccc2C)CC1.Cl.Cl (configuration not stated)	0.724 ± 0.11	0.982 ± 0.19	0.991 ± 0.064	0.908 ± 0.064	1.05 ± 0.23	0.931 ± 0.16	0.991 (active)
CC(NC(=O)c1nc2ccccc2[nH]1)c1ccc(Br)cc1 (configuration not stated)	1.07 ± 0.11	0.938 ± 0.061	0.985 ± 0.047	1 ± 0.14	1 ± 0.073	1.13 ± 0.19	1 (active)
CN1CCN2c3ncccc3Cc3ccccc3C2C1 (configuration not stated)	0.912 ± 0.17	1.07 ± 0.22	1.71 ± 0.85	0.861 ± 0.036	1.42 ± 0.3	1.18 ± 0.21	0.998 (active)
COc1ccc(S(=O)(=O)N(CC(=O)Nc2ccccc2F)c2ccc(C)cc2)cc1OC	0.984 ± 0.087	0.987 ± 0.057	0.933 ± 0.059	0.979 ± 0.024	1.54 ± 0.12	1.16 ± 0.26	1.01 (active)
Cc1ccc(OCCSc2nc3ccccc3c(=O)[nH]2)cc1C	0.728 ± 0.2	1.11 ± 0.13	1.02 ± 0.13	0.886 ± 0.025	1.03 ± 0.22	1.19 ± 0.24	0.818 (active)
CCOC(=O)C1=C(C)NC(C)=C(C(=O)OC)C1c1ccccc1 (configuration not stated)	0.884 ± 0.1	0.831 ± 0.057	1.63 ± 0.059	0.609 ± 0.085	0.896 ± 0.037	0.79 ± 0.06	0.946 (active)
CCOC(=O)[C@H](CCc1ccccc1)N[C@@H](C)C(=O)N1CCC[C@H]1C(=O)O.O=C(O)/C=C\C(=O)O	1.05 ± 0.09	1.01 ± 0.11	1 ± 0.054	1.01 ± 0.085	0.916 ± 0.04	0.868 ± 0.2	1 (active)
O=c1[nH]c(=O)n(C2CC(O)C(CO)O2)cc1F (configuration not stated)	1.67 ± 0.13	0.714 ± 0.057	0.978 ± 0.1	0.321 ± 0.025	0.684 ± 0.14	0.545 ± 0.12	1.04 (active)
CCOc1ccc(N2CCN(CC(=O)O)C2=O)cc1	1.15 ± 0.32	1.06 ± 0.11	1.02 ± 0.1	0.917 ± 0.063	0.968 ± 0.12	1.15 ± 0.21	0.997 (active)
Cc1cc(OC2CCN(S(=O)(=O)CCc3ccccc3)C2)cc(=O)n1C (configuration not stated)	1.13 ± 0.069	0.929 ± 0.088	1.15 ± 0.067	0.7 ± 0.054	0.785 ± 0.19	0.738 ± 0.29	0.975 (active)
